Results on 32 compounds are retold here after PubChem BioAssay AID720706 (Broad Institute, 2013).

Each structure is given as a SMILES string. Hit rate of the full screen: of about 350,000 compounds, about 5,500 (1.6%) were called active. The sample holds actives, similar compounds and a random draw of the others, so the mix is not that of the screen.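 How the source made its calls: active means significant combined selectivity score with lowered wild-type GFP, culture density cut under 30%, mutant RFP and density less affected; inactive means any of these conditions unmet.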

This assay can be described thus: reduced GFP signal of wild-type E. coli, primary screen, bacterial rRNA inhibitor project, GFP/RFP fluorescence, OD600, single point (AID 720706). The following applies: E. coli WT GFP vs humanized-ribosome RFP mutants, 24 h; GFP signal change (wild-type ribosome): stronger effect = lower value, DMSO median 0, no signal -100; OD600 change: measured here: OD600 growth, DMSO median 0, no signal -100; RFP signal change: measured here: RFP humanized mutant strains, DMSO median 0, no signal -100, concentration not given here.
For the compound `COc1cccc(S(=O)(=O)N2CCCCN3[C@H](CO)[C@H](c4ccc(C#CC5CC5)cc4)[C@H]3C2)c1`, the GFP signal change (wild-type ribosome) was -57.8% (inactive), the OD600 change is -71% and the RFP signal change was -6.51%.
Regarding `C[C@H]1CCCCO[C@@H](CN(C)S(=O)(=O)c2ccc(Cl)cc2)[C@@H](C)CN([C@@H](C)CO)C(=O)c2cc(NS(=O)(=O)c3cn(C)cn3)ccc2O1`, the GFP signal change (wild-type ribosome) is -1.49% (inactive), the OD600 change was -13.7% and the RFP signal change is 2.11%.
`C[C@@H]1CN([C@H](C)CO)S(=O)(=O)c2ccc(C#CC3CC3)cc2O[C@H]1CN(C)C(=O)C1CCCCC1`: the GFP signal change (wild-type ribosome) is -17.1% (inactive), the OD600 change was -48% and the RFP signal change was 15.7%.
Take `COC(=O)C1=C(C)N(Cc2ccc(C(F)(F)F)cc2)C(=NCc2ccc(C(F)(F)F)cc2)NC1c1cccc(Cl)c1` (stereo unspecified): the GFP signal change (wild-type ribosome) is -29.5% (active), the OD600 change was -8.48% and the RFP signal change came out at 10.4%.
As for `Cc1ccc(CSc2nsc(C)c2C#N)cc1`, the GFP signal change (wild-type ribosome) is -24.5% (active), the OD600 change is -7.04% and the RFP signal change worked out at -1.18%.
For `CCNC(=O)[C@H]1[C@H](CO)[C@H]2Cn3c(ccc(C4=CCCC4)c3=O)[C@@H]1N2S(=O)(=O)c1cn(C)cn1`, in that order: 2.88% (inactive), 2.51% and -2.3%.
On to `CC1(C(=O)NS(=O)(=O)c2ccc3ccccc3c2)CCN1C(=O)C1(c2ccc(Cl)cc2)CCC1` (stereo unspecified), for which the GFP signal change (wild-type ribosome) was -33.2% (inactive), the OD600 change was -59.6% and the RFP signal change came out at -12.6%.
As to `Cc1cccc(C)c1N1C(=O)CN(Cc2ccccc2)C1=S`, the GFP signal change (wild-type ribosome) is -22.1% (active), the OD600 change is -16.8% and the RFP signal change is -3.28%.
Regarding `CN1C(=O)c2cc(NC(=O)c3ccc(Cl)cc3)ccc2OC[C@H]2O[C@H](CC(=O)O)CC[C@H]21`, the GFP signal change (wild-type ribosome) was 1.69% (inactive), the OD600 change was determined as 1.68% and the RFP signal change was -1.26%.
With `O=C(O)c1ccc(NS(=O)(=O)c2cccc3nsnc23)cc1`, the GFP signal change (wild-type ribosome) is 12.3% (inactive), the OD600 change was found to be 9.27% and the RFP signal change came out at 0.548%.
With `Cc1c(C(=O)NCC2CCCO2)sc2nc(-c3ccccc3)cn12` (stereo unspecified), the GFP signal change (wild-type ribosome) was -4.79% (inactive), the OD600 change was -21.2% and the RFP signal change stood at -7.98%.
Turning to `C[C@@H]1CN([C@@H](C)CO)S(=O)(=O)c2ccc(C#C[C@@H](C)O)cc2O[C@@H]1CN(C)CC1CC1`, the GFP signal change (wild-type ribosome) was 1.29% (inactive), the OD600 change was -4.39% and the RFP signal change was -1.26%.
Turning to `O=C(O)c1[nH]c2ccccc2c1C(c1cccc(O)c1)c1c(C(=O)O)[nH]c2ccccc12`, the GFP signal change (wild-type ribosome) was -25.6% (active), the OD600 change was -18.5% and the RFP signal change was found to be 8.53%.
With `COc1cccc(-c2coc3cc4oc(=O)c(CC(=O)O)c(C)c4cc23)c1`, the GFP signal change (wild-type ribosome) is -25.9% (inactive), the OD600 change is -55.2% and the RFP signal change was -6.38%.
For the compound `OC[C@@H]1CN(Cc2ccc(F)cc2)C[C@H](n2cnc3c(NC4CCCC4)ncnc32)O1`, the GFP signal change (wild-type ribosome) is -15.1% (inactive), the OD600 change is -8.49% and the RFP signal change was found to be 0.518%.
`O=C(C[C@H]1CC[C@@H](NC(=O)Cc2ccccn2)[C@H](CO)O1)NCCc1ccccc1`: the GFP signal change (wild-type ribosome) was -0.355% (inactive), the OD600 change was found to be -12% and the RFP signal change came to -1.51%.
For the compound `FC(F)(F)Oc1ccc(NC(=S)NCc2ccccc2)cc1`, the GFP signal change (wild-type ribosome) is -56.8% (inactive), the OD600 change came to -77.1% and the RFP signal change was -19.9%.
Take `C[C@@H]1CCCCO[C@H](CN(C)S(=O)(=O)c2cccs2)[C@H](C)CN([C@H](C)CO)C(=O)c2cc(NC(=O)c3ccccc3)ccc2O1`: the GFP signal change (wild-type ribosome) is 0.541% (inactive), the OD600 change is -5.5% and the RFP signal change turned out to be 4.83%.
`CCc1c(N=O)c(-c2ccccc2)n(O)[n+]1[O-]`: the GFP signal change (wild-type ribosome) was -18.1% (active), the OD600 change was 0.75% and the RFP signal change is -2.88%.
In the case of `C[C@@H]1CN([C@@H](C)CO)C(=O)c2cc(NC(=O)Nc3ccc(C(F)(F)F)cc3)ccc2O[C@@H]1CN(C)Cc1ccncc1`, the GFP signal change (wild-type ribosome) was 8.75% (inactive), the OD600 change is -38.7% and the RFP signal change came to 31.2%.
Turning to `C=C(C)COc1ccc(-c2ncncc2-c2ccc(OC)cc2)c(O)c1`, the GFP signal change (wild-type ribosome) is -11.6% (inactive), the OD600 change was determined as -10.7% and the RFP signal change amounted to -1.31%.
The matching figures for `Cc1noc(C)c1COc1ccc(C(=O)NCCOc2ccccc2)cc1`: -5.24% (inactive), -2.29% and -0.784%.
Regarding `Cc1ccc(C(=O)NC(=S)NCc2cccnc2)cc1`, the GFP signal change (wild-type ribosome) is -23.8% (inactive), the OD600 change was -23.8% and the RFP signal change is 5.91%.
The matching figures for `CC(C)(C)c1ccc(S(=O)(=O)NCC2CCN(C(=O)C(=O)c3cc4ccccc4o3)CC2)cc1`: -0.31% (inactive), 0.126% and 0.99%.
As for `Cc1cccc(OCCC(=O)Nc2ccccc2C(N)=O)c1`, the GFP signal change (wild-type ribosome) was -0.179% (inactive), the OD600 change was found to be -10.5% and the RFP signal change was 0.55%.
As for `COc1ccc(C#Cc2ccc([C@H]3[C@H]4CN(C(=O)c5cccnc5)CC(=O)N4[C@H]3CO)cc2)cc1`, the GFP signal change (wild-type ribosome) was 0.302% (inactive), the OD600 change is -5.28% and the RFP signal change is 2.11%.
On to `COCC#Cc1ccc([C@@H]2[C@@H](CO)N3CCCCN(C(=O)COC)C[C@@H]23)cc1`, for which the GFP signal change (wild-type ribosome) was 4.36% (inactive), the OD600 change was 1.27% and the RFP signal change is -1.64%.
For the compound `Cc1ccc(S(=O)(=O)N(C)C[C@@H]2Oc3ccc(NC(=O)Cn4cnnn4)cc3CC(=O)N([C@H](C)CO)C[C@H]2C)cc1`, the GFP signal change (wild-type ribosome) was -0.977% (inactive), the OD600 change came to 0.458% and the RFP signal change was -4.09%.
Take `O=C(C[C@@H]1C[C@H]2c3cc(NS(=O)(=O)c4ccc(F)cc4)ccc3O[C@H]2[C@H](CO)O1)NCCc1ccccc1`: the GFP signal change (wild-type ribosome) was 0.771% (inactive), the OD600 change is -17.4% and the RFP signal change was 2.06%.
For `COc1cccc(CN(C)CC(=O)NCc2ccccc2Cl)c1OC`, in that order: -25.4% (active), -20.5% and 1.05%.
Regarding `CCN(CC)CCN(C(=O)c1cc(Cl)sc1Cl)c1nc2cc3c(cc2s1)OCO3`, the GFP signal change (wild-type ribosome) is 4.27% (inactive), the OD600 change was -1.1% and the RFP signal change was found to be -0.673%.
For `O=C(C1CCCCC1)N1CC(=O)N2[C@H](CO)[C@H](c3ccc(-c4ccccc4F)cc3)[C@H]2C1`, in that order: -9.7% (inactive), -39.9% and 0.225%.
